Screening results: PubChem, several laboratories
Hsp70 act: switches on Hsp70 transcription; HeLa Hsp70 promoter luciferase reporter, luminescence; scaled: vehicle 0, proteasome-inhibitor control 100%; activation, % at 10 µM; actives 0.04% (n = 200,000); AID 1203;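 active means activation above the mean across all tested compounds plus 3 SD, cutoff set per campaign, cut at about 5.5% in these data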;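 further: 100% = MG132 at 30 µM as the positive control and 0% = DMSO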
S1P4 agonist: activates the human S1P4 receptor; S1P4-expressing cell line, agonist reporter assay; activation, % at 4.98 µM; actives 0.35% (n = 220,000); AID 1509; in the data active means activation above about 11%;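 further: 0% = DMSO vehicle and 100% = reference agonist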
Target sequence (O95977 whole entry, looked up): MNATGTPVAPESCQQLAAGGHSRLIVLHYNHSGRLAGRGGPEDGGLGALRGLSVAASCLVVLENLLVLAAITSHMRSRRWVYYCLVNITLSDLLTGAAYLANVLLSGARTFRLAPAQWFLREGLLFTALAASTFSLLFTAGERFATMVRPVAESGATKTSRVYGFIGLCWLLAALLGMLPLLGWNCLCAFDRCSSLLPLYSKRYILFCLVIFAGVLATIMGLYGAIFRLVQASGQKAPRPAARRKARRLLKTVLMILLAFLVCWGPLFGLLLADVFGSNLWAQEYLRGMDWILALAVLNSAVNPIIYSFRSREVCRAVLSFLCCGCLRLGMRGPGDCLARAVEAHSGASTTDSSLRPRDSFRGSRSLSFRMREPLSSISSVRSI
S1P4 antagonist: human S1P4 receptor antagonism; S1P4-expressing cells, antagonist mode, reporter read-out; AID 1510; inhibition, % at 4.98 µM; actives 0.26% (n = 220,000); in the data active means inhibition above about 29%;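 further: 0% = wells stimulated with agonist and 100% = vehicle wells without agonist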
CHOP inhibitor: inhibitors of CHOP induction in ER stress response; inhibition, % at 10 µM; AID 2732; CHO-K1 CHOP-promoter luciferase, tunicamycin-induced, 15-18 h; actives 3.8% (n = 220,000);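 active means compounds that reduced the stress-induced luciferase reporter signal by more than about 70% of percent inhibition, limit read from the data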;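 further: 0% = tunicamycin plus vehicle and 100% = wells without tunicamycin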
* = called active by the depositor; . = not tested or not shown. This is a sample that favours compounds with a hit; in the whole collection about 4.2% have one here.

SMILES	Hsp70 act	S1P4 agonist	S1P4 antagonist	CHOP inhibitor
CSc1ccc(S(=O)(=O)NCCOc2ccccc2C)cc1	0	2	4	72*
CCOC(=O)c1cc2c(=O)n3ccccc3nc2n(C(C)C)c1=NC(=O)c1c(-c2c(F)cccc2Cl)noc1C	-1	2	-10	-5
Cc1nc(NC(=O)/C=C/c2ccccc2)sc1C(=O)Nc1ccccc1	0	-1	-1	92*
CC(C)c1cccc(OCCCCN(C)C)c1	0	0	-12	2
COC1=C(N)C(=O)c2nc(-c3nc(C(=O)O)c(C)c(-c4ccc(OC)c(OC)c4O)c3N)ccc2C1=O	0	2	-1	81*
COc1ccc(-c2nc(SC(CC(=O)NCc3ccccc3)c3ccc(OC)c(OC)c3)n[nH]2)cc1 (stereo unspecified)	0	1	-12	25
CCOc1ccc(S(=O)(=O)NC(C)(C)C)cc1-c1nc2c(C(C)(C)C)nn(C)c2c(=O)[nH]1	0	2	-12	81*
CNC(=O)NC(=O)CSc1cccc(C(F)(F)F)c1	0	0	-6	-4
Cc1cc(NS(=O)(=O)c2ccc(NC(=O)c3cc4cc(Br)ccc4oc3=O)cc2)no1	0	1	-5	91*
CC(C)(C)NC(=O)CN(C(=O)Cn1nnc(-c2ccc(Cl)cc2)n1)C1CCN(Cc2ccccc2)CC1	0	-1	-16	72*
O=C(N/N=C/c1ccco1)c1ccc2nc[nH]c2c1	.	1	7	-1
O=S(=O)(NCc1ccc2c(c1)OCO2)c1cnc[nH]1	0	1	2	27
COC(=O)c1ccc(NC(=O)Nc2ccc(F)c(Cl)c2)cc1	0	0	4	86*
CCOc1ccc(NC(=O)C2CCCN(S(=O)(=O)c3cccc4nsnc34)C2)cc1 (stereo unspecified)	0	1	-19	74*
CCOc1cc(CNCCc2ccc(S(N)(=O)=O)cc2)cc(Cl)c1OCc1ccccc1	0	2	-13	70*
Cc1nc(SCC(C)C)[nH]c(=O)c1Cc1ccccc1	0	2	-7	83*
CCCc1cc(C(=O)OC)c(NC(=O)OCC)s1	0	1	-2	74*
O=C(Nc1cnc2ccccc2c1)c1cccc(-n2cnnn2)c1	0	3	-30	-23
COCCNC(=O)c1cccc(C)c1[N+](=O)[O-]	0	1	-13	-2
CN(C(=O)COC(=O)CNC(=O)c1ccccc1Cl)c1ccccc1	1	1	-14	3
CCCCC(=O)O[C@]1(C(=O)CO)CC[C@H]2[C@@H]3CCC4=CC(=O)CC[C@]4(C)[C@H]3[C@@H](O)C[C@@]21C	0	-1	-18	62
O=C(NN=C1c2ccccc2-c2ccccc21)c1cccc(Br)c1	0	-1	-6	77*
Clc1ccc(-c2nc3ccccc3n2OCc2ccccc2)cc1	0	2	-12	81*
O=C1C2C(C(=O)N1c1ccc3c(c1)OCO3)C1C=CC2C12CC2 (stereo unspecified)	0	-3	-11	26
O=C(Nc1ncc(Cc2ccccc2Cl)s1)c1ccc([N+](=O)[O-])cc1	0	2	-24	30
SMILES	Hsp70 act	S1P4 agonist	S1P4 antagonist	CHOP inhibitor
Cc1sc2nc(CSc3nc4ccccc4s3)[nH]c(=O)c2c1C	0	1	-9	77*
COc1cccc(N2CCN(C3CC(=O)N(c4ccc(F)c(Cl)c4)C3=O)CC2)c1 (stereo unspecified)	0	-3	-12	71*
CC(C)CC(=O)O/N=C1\C(=O)N(Cc2ccc(Cl)cc2)c2ccc([N+](=O)[O-])cc21	0	1	-4	90*
CN(C)c1ccc(-c2nn3c(C4CCCCC4)nnc3s2)cc1	0	0	-20	93*
CCCN(Cc1cc2cccc(C)c2[nH]c1=O)C(=O)c1cccc(OC)c1	0	0	-37	.
CC(=O)N(C)Cc1ccc(C(=O)CCl)cc1	0	-4	-11	105*
O=C(Nc1ncc(Cc2ccc(SC(F)F)cc2)s1)c1ccc(OC(F)F)cc1	0	1	-10	72*
Cc1ccc2nc(C)cc(Nc3ccc([N+](=O)[O-])cc3)c2c1	0	-1	4	104*
Cc1nc2sc(C(c3cccs3)N3CCN(c4cccc(Cl)c4)CC3)c(O)n2n1 (stereo unspecified)	0	-1	-14	56
O=C(/C=C/c1ccccc1)c1cc(Br)ccc(=O)c1O	0	-3	8	-16
COC(=O)c1ccc(CNC(=O)COC(=O)C2CC3C=CC2C3)cc1 (stereo unspecified)	0	1	-1	-2
CCC(C)n1c(=N)c(C#N)cc2c(=O)n3ccccc3nc21 (stereo unspecified)	0	2	-21	3
CC(C)(C)c1ccc(-c2noc(CCC(=O)NCC3CCCO3)n2)cc1 (stereo unspecified)	-1	0	-12	90*
CC(=O)c1sc(NC(=O)c2cc3c(C)nn(-c4ccccc4)c3s2)nc1C	1	0	-31	81*
CCC/C=N/NC(=O)c1cccc(Br)c1	0	2	-4	4
Cc1ccc(S(=O)(=O)N(C)Cc2nc(-c3ccc(Br)cc3)no2)cc1	0	1	-5	83*
Cc1ccc(NC(=O)c2ccc(OC(F)F)cc2)cc1S(=O)(=O)N(C)C	0	2	-15	-11
O=C(O)CCC(=O)N1N=C(c2c(-c3ccccc3)c3cc(Cl)ccc3[nH]c2=O)CC1c1ccco1 (stereo unspecified)	0	0	-12	-2
COc1ccc2c(c1)C(=NO)c1cc(OC)ccc1-2	-1	1	-21	72*
CC(C)C[C@H](NC(=O)c1[nH]cnc1C(=O)Nc1ccc(CNC(=O)OC(C)(C)C)cc1)C(=O)OC(C)(C)C	.	.	.	84*
Cc1ccc(C2=NN(C(=O)CCl)C(c3cccs3)C2)o1 (stereo unspecified)	0	0	-8	84*
Cc1cc(C)nc(NC2=NCCN2C(=O)NC2CCCCC2)n1	0	0	-16	12
CC(C)Cn1c(=O)c(C(=O)N/N=C/c2cccc(F)c2)c(O)c2ccccc21	0	1	-5	82*
O=C(Nc1cccc(Cl)c1)c1cc(S(=O)(=O)NCCc2ccc(Cl)cc2)ccc1F	0	-2	5	51
CCCCCC1CC(CC(=O)NC(=S)Nc2ccc([N+](=O)[O-])cc2)C(=O)O1 (stereo unspecified)	0	1	-5	85*
SMILES	Hsp70 act	S1P4 agonist	S1P4 antagonist	CHOP inhibitor
NC(N)=NN=C1CCCCCCCCCCC1	.	-1	14	34
COC(=O)c1cc2occc2n1Cc1ccc(Cl)cc1	0	1	-10	87*
CC(C)C(NC(=O)C1CCCCC1)C(=O)NCCc1ccccc1 (stereo unspecified)	0	1	-1	16
N#Cc1c(NC(=O)CSc2nnnn2C2CCCC2)sc2c1CCCC2	0	0	-4	82*
Cc1ccccc1CSCCNC(=O)COc1ccc(Cl)cc1	0	-1	-13	75*
CS(=O)(=O)N(CC(=O)NCc1ccc(Cl)cc1)C1CCCCC1	0	3	-13	5
Cc1cc(=O)[nH]c(SCC(=O)N2CCN(C(c3ccccc3)c3ccccc3)CC2)n1	0	0	-3	74*
